Reference: PubChem BioAssay (NCATS)
Results filed as inconclusive are left out. Values without a mark were called inactive. Calls of active or inactive are those of the source. Calls follow the shape of the dose curve; as a rule, active = well fitted cell-killing curve with a large enough effect; inconclusive = small, poorly fitted or top-dose-only effect; inactive = flat fitted curve, though single readings scatter.

Test: qHTS of pediatric cancer cell lines to identify multiple opportunities for drug repurposing: Primary screen for Rh18 cells (AID 1347102); also: nearly all actives have a fitted effect of over 65% in size
Settings: Rh18 rhabdomyosarcoma viability, CellTiter-Glo luminescence, 48 h; series mostly up to 46 µM; activity change, negative = cytotoxic: at the top concentration
Excerpt: Drug repurposing or repositioning has been offered as a strategy for drug development in oncology programs. This approach has special potential for childhood cancers and other rare or orphan diseases, where the expected return on new drug development has been a disincentive to pharmaceuticals.
In this project we exploit the poly-pharmacology of drugs to discover new indications via phenotypic screening of a panel of 19 well-characterized cell lines derived from solid tumors seen in children and adolescents. The goal is to identify approved drugs with previously unrecognized anticancer properties that has the potential to reveal new mechanisms and biological processes involved in carcinogenesis or drug resistance. We employed a titration-based paradigm (quantitative high-throughput screening or qHTS), where all compounds were tested at multiple concentrations for their effect on cell viability. Concentration-response curves (CRCs) were derived directly from the primary screen, and both potency and efficacy values were used to identify compounds with robust bioactivity profiles. We screened the NIH Chemical Genomics Center (NCGC) Pharmaceutical Collection (NPC) and Mechanism Interrogation Plate (MIPE) small molecule collections of approved and investigational compounds against these cell lines; and measured metabolically active cells after 48 hours of compound treatment as a proxy for cell viability.
Assay Submitter: Nathalia J. Martinez, National Center for Advancing Translational Sciences, National Institutes of Health, Rockville, MD, USA; email: natalia.martinez@nih.gov
[1] Shen, M et al. Quantitative high-throughput phenotypic screening of pediatric cancer cell lines identifies multiple opportunities for drug repurposing. Oncotarget 2017 Dec 19;9(4):4758-4772. PMID 29435139.
The cells were obtained from University of North Carolina (UNC), Pediatric Preclinical Testing Program (PPT), and Coriell Institute (CI).
qHTS cell viability assay:
Cells were assayed in growth media at a density of 500-1,000 cells/well. Five microliters of cells were dispensed into 1,536-well, white, solid-bottom, TC-treated plates (Greiner Bio One) using a multidrop dispenser and incubated at 37 degrees C, 5% CO2, under a humidified atmosphere for 5 hours. Twenty-three nanoliters of compounds and controls (neutral control DMSO or positive control bortezomib at final concentration of 2.3 µM) were subsequently transferred by Kalypsys pintool. For primary screens, the MIPE collection was tested at 11-point dilutions (final concentrations range from 0.78 nM to 46 µM) and the NPC collection at 8-point dilutions (final concentrations range from 0.59 nM to 46 µM). Compounds tested in follow-up screens were assayed at 11-point dilutions. Cells were incubated for 48 hours, followed by addition of 3 µL of CellTiter-Glo (Promega). After a 15 min incubation at room temperature, samples were analyzed for luminescence intensity using a ViewLux High-throughput CCD imager equipped with clear filters.
% is scaled to controls: 0 for no effect and ±100 for the full control effect; potency is read from the fitted curve at half-maximal effect.

With CCc1ccc(OCc2ccccc2C(=O)Nc2ccc3nc(C)cc(N)c3c2)cc1 the Potency was 8.33 µM (active).
In the case of Cc1c(O)cccc1C(=O)N[C@@H](CSc1ccccc1)[C@H](O)CN1C[C@H]2CCCC[C@@H]2C[C@@H]1C(=O)NC(C)(C)C, the Potency is reported as 18.7 µM (active).
In the case of C=C1C(=O)[C@@]23C(CC[C@@H]1[C@H]2O)[C@@]12CO[C@]3(O)[C@@H](O)[C@@H]1C(C)(C)CC[C@@H]2O (stereo not given in full), the Potency is reported as 9.35 µM (active).
For CC(=O)N(C)C1(c2ccccc2)CCN(CCC[C@]2(c3ccc(Cl)c(Cl)c3)CCCN(C(=O)c3ccccc3)C2)CC1, the Potency was 26.4 µM (active).
With Cc1nc(N)sc1-c1ccnc(Nc2ccc(N3CCOCC3)cc2)n1 the Potency was 16.6 µM (active).
With O=C(NCc1ccccc1)c1csc(Nc2ccncn2)n1 the Potency was 23.5 µM (active).
With CCOC(=O)C1=C(N)Oc2ccc(Br)cc2C1C(C#N)C(=O)OCC (stereo not given) the Potency was 14.8 µM (active).

Going from CC[C@@]1(O)C[C@H](O[C@H]2C[C@H](N(C)C)[C@H](O[C@H]3C[C@H](O)[C@H](O[C@H]4CCC(=O)[C@H](C)O4)[C@H](C)O3)[C@H](C)O2)c2c(cc3c(c2O)C(=O)c2c(O)cccc2C3=O)[C@@H]1C(=O)OC to CCOC1OC(=O)C[C@H]1NC(=O)[C@@H]1CCCN1C(=O)[C@@H](NC(=O)c1ccc(N)c(Cl)c1)C(C)(C)C (stereo not given in full), the “activity change, negative = cytotoxic” value falls from 7.19% to -7.9%.

First: C=CCc1ccc(O)c(-c2ccc(O)c(CC=C)c2)c1
Second: O=c1cc(-c2ccccc2)oc2cc(O)cc(O)c12
The “activity change, negative = cytotoxic” value of the first is lower: -12.6% for the first, 22.9% for the second.

First: COc1ccccc1N1CCN(CCCNc2cc(=O)n(C)c(=O)n2C)CC1
Second: COc1cccc([C@@H](C)NCCCc2ccccc2Cl)c1
The “activity change, negative = cytotoxic” value of the first is higher: 12.2% for the first, 11.8% for the second.

Compared with c1cc(-c2sc(-c3ccncc3)c(-c3ccncc3)c2-c2ccncc2)ccn1, COc1ccc2cc(-c3nc(-c4ccc(S(C)=O)cc4)[nH]c3-c3ccncc3)ccc2c1 (stereo not given) is higher in “activity change, negative = cytotoxic” value: -4.14% for the first, 21.9% for the second.

First: CCc1ccc(C=C2SC(=S)NC2=O)cc1
Second: O=C1NC(=O)C(=Cc2ccc3c(c2)OC(F)(F)O3)S1
The “activity change, negative = cytotoxic” value of the first is higher: -4.14% for the first, -9.2% for the second.

First: COc1ccc(C2Sc3ccccc3N(CCN(C)C)C(=O)C2OC(C)=O)cc1 (stereo not given)
Second: CCN(CC)CCOc1ccc(C(=C(Cl)c2ccccc2)c2ccccc2)cc1
The “activity change, negative = cytotoxic” value of the first is lower: -4.69% for the first, -1.77% for the second.

Going from COC1CCC(N(C(=O)C2CCC(C)CC2)c2cc(C3=CCCCC3)sc2C(=O)O)CC1 (stereo not given) to CC(C)C(C)C=CC(C)C1CCC2C3=CC=C4CC(O)CCC4(C)C3CCC21C (stereo not given), the “activity change, negative = cytotoxic” value rises from 4.41% to 14.3%.

Going from CON=C(C(=O)N[C@@H]1C(=O)N2C(C(=O)OCOC(=O)C(C)(C)C)=C(C=Cc3scnc3C)CS[C@H]12)c1csc(N)n1 to CC(C)(C)C(=O)Oc1ccc2c(c1)nc(NC(=O)c1cccc([N+](=O)[O-])c1)n2CCCO, the “activity change, negative = cytotoxic” value falls from 19.3% to 16.5%.

First: CCCNC(=O)NS(=O)(=O)c1ccc(Cl)cc1
Second: CCN1CCC[C@H]1CNC(=O)c1cc(S(N)(=O)=O)ccc1OC
The “activity change, negative = cytotoxic” value of the first is lower: 5.86% for the first, 24.7% for the second.

First: O=c1ccn([C@@H]2O[C@H](CO)[C@H](O)[C@H]2O)c(=O)[nH]1
Second: CC(=O)CCCCn1c(=O)c2c(ncn2C)n(C)c1=O
The “activity change, negative = cytotoxic” value of the first is higher: 13.6% for the first, 1.31% for the second.

First: NC(=O)NN=Cc1ccc([N+](=O)[O-])o1
Second: O=C(OCC#CCSc1nnc(-c2cccc3ccccc23)o1)c1cc2ccccc2s1
The “activity change, negative = cytotoxic” value of the first is higher: 11.1% for the first, -6.47% for the second.

Going from CCC(=O)NC[C@H](Cc1ccc(OCCc2nc(-c3ccccc3)oc2C)cc1)NC(C)=CC(=O)c1ccc(C(F)(F)F)cc1 to O=C(O)CCc1nc(-c2ccccc2)c(-c2ccccc2)o1, the “activity change, negative = cytotoxic” value rises from -22.4% to -0.35%.

Compared with CC(C)(C)c1ccc(C(O)CCCN2CCC(C(O)(c3ccccc3)c3ccccc3)CC2)cc1 (stereo not given), N#CC1(c2ccc(NC(=O)c3cccnc3NCc3ccncc3)cc2)CCCC1 is lower in “activity change, negative = cytotoxic” value: 18.8% for the first, -17.3% for the second.

Compared with CC1(C)CCC[C@@]2(C)[C@@H]1CC[C@@]1(C)OC(=O)C[C@H]21, O=C(Nc1c(Cl)cncc1Cl)c1ccc(OC(F)F)c(OCC2CC2)c1 is higher in “activity change, negative = cytotoxic” value: -6.76% for the first, 10.8% for the second.

Compared with C[N+](C)(C)CCCCCC[N+](C)(C)C, CC(=O)N[C@@H](CS)C(=O)O is higher in “activity change, negative = cytotoxic” value: 2.99% for the first, 14.4% for the second.

First: N#Cc1ccc(NC(=O)Nc2ccccc2Br)c2n[nH]nc12
Second: Cn1cc(C=C2C(=O)Nc3cccnc32)c2ccccc21
The “activity change, negative = cytotoxic” value of the first is higher: 5.18% for the first, -10.8% for the second.

For CS(=O)c1ccc(-c2nc(-c3ccc(F)cc3)c(-c3ccncc3)[nH]2)cc1 (stereo not given), the “activity change, negative = cytotoxic” value was -16.3% [at 92.7 µM].
